Values joined by “and” are separate entries in the source; they are usually repeats but may differ in a detail not shown here. Equal values may be shown once. Unmarked numbers belong to inactive results. Results filed as inconclusive are left out. A call without a number means that no potency is given here. Active and inactive are the calls of the source. The call rests on the fitted dose curve; in most records, active means well fitted curve in the direction sought with a large enough effect; inconclusive means small, poorly fitted or top-dose-only effect, or another doubt; inactive means no such curve, though single readings can be large; an effect the other way counts as inactive or inconclusive.
Tests used:
[1] = biological target: Single-stranded DNA cytosine deaminase (Homo sapiens) (UniProt Q9GZX7); experiment: Validation qHTS assay for inhibitors of Activation Induced Cytidine Deaminase (AID): AID signal (AID 1347429)
Sequence of Single-stranded DNA cytosine deaminase (Homo sapiens) (Q9GZX7 whole entry, looked up): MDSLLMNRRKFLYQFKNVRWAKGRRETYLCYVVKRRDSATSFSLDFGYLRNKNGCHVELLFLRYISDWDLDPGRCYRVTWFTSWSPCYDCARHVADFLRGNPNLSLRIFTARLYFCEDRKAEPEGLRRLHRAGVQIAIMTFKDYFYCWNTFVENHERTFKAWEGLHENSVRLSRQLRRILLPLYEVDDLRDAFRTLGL
Method in brief: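 Fluorescence at 540 nm excitation and 590 nm emission reports ssDNA cytosine deamination by AID, with UDG in the same well. Compound-treated reactions ran 4 hr at room temperature with DJC20/DJC23 substrate, followed by 30 min NaOH treatment.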

[2] = Primary qHTS for inhibitors of La Crosse Virus (LACV) - induced cell death in SH-SY5Y cells (AID 1508616); further: potency means the concentration at half of the fitted maximal effect
Method in brief: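 Protection against LACV-induced cell death is scored in SH-SY5Y cells exposed to compounds and virus (0.01 MOI) for 6 days. Data normalized to virus-infected DMSO wells and virus-free DMSO wells.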

[3] = biological target: Calcium and integrin-binding protein 1 (Homo sapiens) (UniProt Q99828); experiment: Validation qHTS for Identification of Calcium Integrin Binding protein 1 (CIB1) Competitor (AID 1508618)
Sequence of Calcium and integrin-binding protein 1 (Homo sapiens) (Q99828 whole entry, looked up): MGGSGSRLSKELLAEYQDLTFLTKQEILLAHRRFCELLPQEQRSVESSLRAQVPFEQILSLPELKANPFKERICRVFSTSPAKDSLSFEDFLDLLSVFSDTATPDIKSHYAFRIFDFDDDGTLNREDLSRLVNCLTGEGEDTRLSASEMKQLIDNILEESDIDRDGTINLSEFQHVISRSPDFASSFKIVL
Method in brief: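 Fluorescence polarization with 1 uM CIB1-GST and 100 nM FITC-alphaIIb peptide in HEPES pH 7.4, NaCl, 5 mM CaCl2, Tween20. Compounds at up to 114 uM final, preincubated with protein 15 min; read after 15 min more at RT.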

[4] = Counterscreen qHTS for small molecule stabilizers of the endoplasmic reticulum resident proteome: GLuc-NoTag assay (AID 1508627);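 further: SH-SY5Y cells given compound then 100 nM thapsigargin to empty ER calcium; series mostly up to about 76 µM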
Method in brief: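 Luminescence of Gaussia luciferase secreted into the medium (coelenterazine, 0.07x final, unlysed cells) was the read-out. Human SH-SY5Y neuroblastoma cells constitutively secreting untagged GLuc received compound for 19 h, then 100 nM thapsigargin for 4 h.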

[5] = Cell Viability qHTS for small molecule stabilizers of the endoplasmic reticulum resident proteome (AID 1508629); settings: cell viability counter-screen, 100 nM thapsigargin for final 4 h;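 further: compound exposure about 46 h in total before the viability read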; further: potency means the concentration at half of the fitted maximal effect;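 on max response: human SH-SY5Y neuroblastoma cells carrying the GLuc-SERCaMP reporter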
[6] = Primary qHTS for small molecule stabilizers of the endoplasmic reticulum resident proteome: Secreted ER Calcium Modulated Protein (SERCaMP) assay (AID 1508630); further: potency means the concentration at half of the fitted maximal effect
Method in brief: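 GLuc-SERCaMP-expressing SH-SY5Y cells, pretreated 16 h with compound, are challenged with thapsigargin to empty ER calcium stores; after 4 h, coelenterazine is added directly to the medium and luminescence is imaged.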

Papain (Carica papaya) = Papain (Carica papaya) (UniProt P00784); experiment: Primary qHTS assay for inhibitors of the protease papain (AID 1645873);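 further: papain turnover of Z-FR-AMC read as the AMC fluorescence gain over 10 min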; further: potency means the concentration at half of the fitted maximal effect
Sequence of Papain (Carica papaya) (P00784 whole entry, looked up): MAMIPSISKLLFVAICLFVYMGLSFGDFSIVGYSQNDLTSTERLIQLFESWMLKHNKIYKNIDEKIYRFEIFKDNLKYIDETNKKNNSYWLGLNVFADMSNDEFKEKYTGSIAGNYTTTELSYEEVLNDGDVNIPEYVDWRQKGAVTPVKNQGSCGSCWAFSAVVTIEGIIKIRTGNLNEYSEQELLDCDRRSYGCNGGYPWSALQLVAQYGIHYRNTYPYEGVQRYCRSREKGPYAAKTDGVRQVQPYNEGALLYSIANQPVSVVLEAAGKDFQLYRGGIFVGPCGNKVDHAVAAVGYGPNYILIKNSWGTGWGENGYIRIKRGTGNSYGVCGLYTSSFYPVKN

[7] = Confirmatory qHTS for small molecule stabilizers of the endoplasmic reticulum resident proteome: Secreted ER Calcium Modulated Protein (SERCaMP) assay (AID 1508628); further: nearly all actives have a fitted effect of over 40% in size; further: potency means the concentration at half of the fitted maximal effect
Method in brief: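 SH-SY5Y cells stably expressing GLuc-SERCaMP, treated 16 h with compound (primary 1.53, 7.67, 38.3 uM; confirmation 11 concentrations, up to 76.6 uM), then 100 nM thapsigargin for 4 h. Secreted Gaussia luciferase in medium read by coelenterazine luminescence.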

[8] = biological target: Calcium and integrin-binding protein 1 (Homo sapiens) (UniProt Q99828); experiment: Primary qHTS for Identification of Calcium Integrin Binding Protein 1 (CIB1) Competitor (AID 1508620);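 further: GST tagged CIB1 binding a fluorescein labelled alphaIIb integrin peptide tracer; top concentration of the series differs between compounds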
Method in brief: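 CIB1-GST (1 uM final) and compound incubated 15 min at room temperature before adding FITC-alphaIIb peptide tracer (100 nM final). Competition for binding read by fluorescence polarization (ex 480, em 540) after another 15 min at room temperature.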

Structure (SMILES): Nc1ccc(-c2ccc3ccccc3n2)cc1
- Potency [1]: inactive
- Potency [2]: inactive
- Potency [3]: inactive
- Potency [4]: inactive
- max response [5]: -7.29%

Structure (SMILES): COc1ccc(CCn2nnnc2C2(c3ccc(C)cc3)CC2)cc1
- Potency [1]: inactive
- Potency [2]: inactive
- Potency [3]: inactive
- Potency [6]: inactive

Structure (SMILES): N[C@@H](Cc1ccc(O)c(I)c1)C(=O)O
- Potency [1]: inactive
- Potency [2]: inactive
- Potency [3]: inactive
- Potency [6]: inactive
- Potency (Papain (Carica papaya)): inactive

Structure (SMILES): NC(C(=O)N[C@@H]1C(=O)N2C(C(=O)O)=C(Cl)CS[C@H]12)c1ccccc1 (stereo partly specified)
- Potency [1]: inactive
- Potency [2]: inactive
- Potency [3]: inactive

Structure (SMILES): c1ccc2c(c1)CC(N1CCN(c3cccc4c3OCCO4)CC1)C2
- Potency [1]: inactive
- Potency [2]: inactive
- Potency [3]: inactive
- Potency [6]: inactive
- Potency (Papain (Carica papaya)): inactive

Structure (SMILES): O=c1[nH]c(=S)[nH]c(-c2ccccc2)c1Cc1c(O)ccc2ccccc12
- Potency [1]: inactive
- Potency [2]: inactive
- Potency [3]: inactive
- Potency [6]: inactive

Structure (SMILES): NC(=Nc1ccccc1)NC(=O)c1nc(Cl)c(N)nc1N
- Potency [1]: inactive
- Potency [2]: inactive
- Potency [3]: inactive
- Potency [4]: inactive
- Potency [7]: inactive
- Potency (Papain (Carica papaya)): 25.1 µM (active)

Structure (SMILES): CC(C)(C)c1cc(/C=C(\C#N)C(N)=S)cc(C(C)(C)C)c1O
- Potency [1]: inactive
- Potency [2]: inactive
- Potency [3]: inactive
- Potency [6]: inactive
- Potency (Papain (Carica papaya)): inactive

Structure (SMILES): O=c1onc2n1-c1cc(Br)ccc1OC2
- Potency [1]: inactive
- Potency [2]: inactive
- Potency [3]: inactive
- Potency [6]: inactive
- Potency (Papain (Carica papaya)): inactive

Structure (SMILES): CC(/C=C/c1cccc(Oc2ccc(F)cc2)c1)N(O)C(N)=O (stereo unspecified)
- Potency [1]: inactive
- Potency [2]: inactive
- Potency [3]: inactive
- Potency [6]: inactive

Structure (SMILES): N#CC(C#N)=C(N)/C(C#N)=C/c1ccc(O)cc1
- Potency [1]: inactive
- Potency [2]: inactive
- Potency [3]: inactive
- Potency [6]: inactive

Structure (SMILES): CCC(=O)N1CCN(C(=O)c2ccccc2)CC1
- Potency [1]: inactive
- Potency [2]: inactive
- Potency [3]: inactive
- Potency [6]: inactive
- Potency (Papain (Carica papaya)): inactive

Structure (SMILES): OC[C@H]1O[C@@H](n2cnc3cncnc32)[C@H](O)[C@@H]1O
- Potency [1]: inactive
- Potency [2]: inactive
- Potency [3]: inactive
- Potency [6]: inactive
- Potency (Papain (Carica papaya)): inactive

Structure (SMILES): COc1ccc(CCN(C)CCc2ccc(OC)c(OC)c2)cc1OC
- Potency [1]: inactive
- Potency [2]: inactive
- Potency [3]: inactive
- Potency [4]: inactive
- Potency [7]: inactive
- max response [5]: 1.86%
- Potency [6]: inactive
- Potency (Papain (Carica papaya)): inactive

Structure (SMILES): Cc1ccc2c(c1)C(N1CCN(C)CC1)=Nc1cccnc1N2
- Potency [1]: inactive
- Potency [2]: inactive
- Potency [3]: inactive

Structure (SMILES): Nn1nnc2ccccc21
- Potency [1]: inactive
- Potency [2]: inactive
- Potency [3]: inactive
- Potency [6]: inactive
- Potency (Papain (Carica papaya)): inactive

Structure (SMILES): O=c1ccc2c(OCCCCc3ccccc3)c3ccoc3cc2o1
- Potency [1]: inactive
- Potency [2]: inactive
- Potency [3]: inactive
- Potency [6]: inactive
- Potency (Papain (Carica papaya)): inactive

Structure (SMILES): COc1cc(/C=C(\C#N)C(=O)c2ccc(O)c(O)c2)cc(I)c1O
- Potency [1]: inactive
- Potency [2]: inactive
- Potency [3]: inactive
- max response [5]: 17.8%
- Potency [6]: 11.2 µM (active)

Structure (SMILES): Nc1ncnc2c1c(-c1ccc(Oc3ccccc3)cc1)cn2C1CCCC1
- Potency [1]: inactive
- Potency [2]: inactive
- Potency [3]: inactive
- outcome [8]: inactive
- Potency [6]: inactive
- Potency (Papain (Carica papaya)): inactive

Structure (SMILES): O=C(O)Cc1ccc(O)c(O)c1
- Potency [1]: inactive
- Potency [2]: inactive
- Potency [3]: inactive
- Potency [6]: inactive

Structure (SMILES): CCCCCCCC/C=C\CCCCCCCC(=O)NCCc1ccc(O)c(O)c1
- Potency [1]: inactive
- Potency [2]: 2.82 µM (active)
- Potency [3]: inactive
- Potency [4]: inactive
- Potency [7]: 5.01 µM (active)
- Potency [5]: 3.98 µM (active) and 7.08 µM (active)
- Potency (Papain (Carica papaya)): inactive

Structure (SMILES): CCCC(=O)NCCc1c2n(c3ccc(OC)cc13)CCCc1ccccc1-2
- Potency [1]: inactive
- Potency [2]: inactive
- Potency [3]: inactive

Structure (SMILES): CN1CCc2cc(Cl)c(O)cc2[C@@H](c2ccccc2)C1
- Potency [1]: inactive
- Potency [2]: inactive
- Potency [3]: inactive
- Potency [7]: inactive
- Potency [6]: inactive

Structure (SMILES): COc1cccc(OC)c1OCCNCC1CSc2ccccc2O1 (stereo unspecified)
- Potency [1]: inactive
- Potency [2]: inactive
- Potency [3]: inactive
- Potency [6]: inactive

Structure (SMILES): Oc1cc2c(cc1O)C(c1ccccc1)CNCC2 (stereo unspecified)
- Potency [1]: inactive
- Potency [2]: inactive
- Potency [3]: inactive
- Potency [6]: inactive
- Potency (Papain (Carica papaya)): inactive

Structure (SMILES): CNCCNS(=O)(=O)c1cccc2cnccc12
- Potency [1]: inactive
- Potency [2]: inactive
- Potency [3]: inactive
- Potency [6]: inactive
- Potency (Papain (Carica papaya)): inactive

Structure (SMILES): CC(C)Cn1c(=O)n(C)c(=O)c2[nH]cnc21
- Potency [1]: inactive
- Potency [2]: inactive
- Potency [3]: inactive
- Potency [6]: inactive
- Potency (Papain (Carica papaya)): inactive

Structure (SMILES): CC(N)(Cc1ccc(O)c(O)c1)C(=O)O (stereo unspecified)
- Potency [1]: inactive
- Potency [2]: inactive
- Potency [3]: inactive

Structure (SMILES): C=CC1(C)CC(=O)C2(O)C(C)(O1)C(OC(C)=O)C(O)C1C(C)(C)CCC(O)C12C (stereo unspecified)
- Potency [1]: inactive
- Potency [2]: inactive
- Potency [3]: inactive
- Potency [6]: inactive

Structure (SMILES): CCCCOC(=O)NS(=O)(=O)c1sc(CC(C)C)cc1-c1ccc(Cn2c(CC)nc3c(C)cc(C)nc32)cc1
- Potency [1]: inactive
- Potency [2]: inactive
- Potency [3]: inactive
- Potency [7]: 15.8 µM (active)
- Potency (Papain (Carica papaya)): inactive

Structure (SMILES): O=S(=O)(c1cccc2c(Cl)cccc12)N1CCCNCC1
- Potency [1]: inactive
- Potency [2]: inactive
- Potency [3]: inactive
- Potency [4]: inactive
- Potency [7]: inactive
- Potency (Papain (Carica papaya)): inactive

Structure (SMILES): CCCc1c(OCCCOc2ccc(OCC(=O)O)cc2)ccc(C(C)=O)c1O
- Potency [1]: inactive
- Potency [2]: inactive

Structure (SMILES): NS(=O)(=O)c1cccc2c1c([N+](=O)[O-])cc1nc(O)c(O)nc12
- Potency [1]: inactive
- Potency [2]: inactive

Structure (SMILES): NC(N)=NC(N)=Nc1ccccc1
- Potency [1]: inactive
- Potency [2]: inactive
- Potency [3]: inactive
- Potency [4]: inactive
- Potency [7]: inactive
- Potency [6]: inactive
- Potency (Papain (Carica papaya)): inactive

Structure (SMILES): Cc1ccc([N+](=O)[O-])cc1S(=O)(=O)N(C)C
- Potency [1]: inactive
- Potency [2]: inactive
- Potency [3]: inactive
- Potency [6]: inactive
- Potency (Papain (Carica papaya)): inactive

Structure (SMILES): Cc1nc(N=Nc2ccc(S(=O)(=O)O)cc2S(=O)(=O)O)c(COP(=O)(O)O)c(C=O)c1O
- Potency [1]: inactive
- Potency [2]: inactive
- Potency [3]: inactive
- Potency [4]: inactive
- Potency [7]: inactive
- Potency [6]: inactive
- Potency (Papain (Carica papaya)): inactive
